“And” between values parts separate entries of the source, which are not always exact repeats. Equal entries are not always repeated. In all, about 370,000 compounds went through this assay and about 4,700 (1.3%) were called active.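 The calls were made as follows: active = inhibition above the plate cutoff, the mean of all test compounds on that plate plus 3 SD (cut at about 35% in these data); inactive = the rest.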 For the sample, actives were picked, then their nearest neighbours and some compounds at random.
Assay: small molecules binding CAG repeat RNA – biochemical, fluorescence, primary screen (AID 651821);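 also: 0% = DMSO alone and 100% = 100 µM mitoxantrone as full dye displacement; higher means more dye released from RNA so lower well fluorescence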
Conditions: r(CAG) RNA repeat, TO-PRO-1 dye displacement fluorescence; at 3 µM; active compounds read high
With CCOc1cc(/C=C(\C#N)c2nc(-c3cccs3)c(NC(C)=O)s2)ccc1O the inhibition was 37.7% (active).
For NS(=O)(=O)c1ccc(N=Nc2c(O)[nH]c3ccc(Br)cc23)cc1, the inhibition was 51.6% (active).
With O=C1Nc2ccccc2C1=NN=Cc1ccco1 the inhibition was 3.21% (inactive).
In the case of COc1cc(NC(=O)C2CCCN(S(=O)(=O)c3ccc(C(C)(C)C)cc3)C2)cc(OC)c1 (configuration not stated), the inhibition is reported as 9.76% (inactive).
In the case of C[C@H](C(=O)N(C)c1ccccc1)[C@@H](O)c1ccc2ccccc2c1, the inhibition is reported as 1.73% (inactive).
In the case of O=S1(=O)c2ccc(Br)cc2-n2nncc2CN1Cc1cccc(Cl)c1, the inhibition is reported as 7.4% (inactive).
In the case of Cc1ccccc1OCC(=O)Nc1nnc(S(=O)(=O)N2CCCC2)s1, the inhibition is reported as 37.6% (active).
In the case of COc1cccc(-c2cc(CNC(=O)[C@@H](Cc3ccccc3)NC(=O)[C@H]3O[C@@H](n4cnc(C(N)=O)n4)[C@H](O)[C@@H]3O)no2)c1, the inhibition is reported as 6.53% (inactive).
In the case of O=c1oc2ccccc2cc1-c1csc(Nc2ccc(O)cc2)n1, the inhibition is reported as 38.9% (active).
With CCc1cccc(C)c1N(C(=O)Cn1c(CO)nc2ccccc21)C(C)COC (configuration not stated) the inhibition was -9.89% (inactive).
With COc1ccc(CNC(=O)CCC(=O)Nc2nnc(C(C)C)s2)cc1 the inhibition was -3.44% (inactive).
In the case of COCCCNC(=O)C[C@H]1C[C@@]2(C(=O)OC)C(=C[C@H](C(C)(C)C)O[C@@H]2C)N(Cc2ccc(Cl)cc2Cl)C1=O, the inhibition is reported as 1.45% (inactive).
For COCc1cc(C(C)=O)ccc1OC, the inhibition was 3.9% (inactive).
For CCOC(=O)N1CCN(C(=O)C[C@@H]2C(=O)N(CCc3ccc(Cl)cc3)C3=CCCC[C@]32C(=O)OCC)CC1, the inhibition was 3.44% (inactive).
For CCCC[C@H]1C2CC(OC(=O)NCc3ccccc3)C(C2)[C@H]2CCCCN21 (some centres not stated), the inhibition was 2.74% (inactive).
With Cc1ccc(C2=CCN(C)C(=O)N2c2ccc(Cl)cc2)cc1 the inhibition was 6.97% (inactive).
With COc1ccc(-c2ccc3c(n2)CCCN3S(=O)(=O)c2ccc(C)cc2)cc1 the inhibition was 4.71% (inactive).
In the case of CC(C)C[C@H](NC(=O)CC1CCCC1)C(=O)N1CCC[C@H]1C(=O)NCc1ccccc1, the inhibition is reported as -2.39% (inactive).
For O=C(O)c1ccc(N/N=C/c2cn(-c3ccccc3)nc2-c2cccs2)cc1, the inhibition was 70.5% (active).
For COc1cc(=O)[nH]c(=O)n1C(=O)Cc1ccccc1, the inhibition was 5.86% (inactive).
With CCCCCNC(=O)C(c1ccc(OC)cc1)n1c(=O)c(-c2ccccc2)nc2ccccc21 (configuration not stated) the inhibition was 7.62% (inactive).
For O=C(NCc1ccc(Cl)cc1)C1CCCN(c2nc3ccccc3o2)C1 (configuration not stated), the inhibition was 5.58% (inactive).
With CCOc1cc(C)ccc1OCc1nnc(SCC(=O)Nc2cccc(C(=O)O)c2)n1-c1ccccc1 the inhibition was 42% (active).
In the case of Cc1cc(C)cc(NC(=O)N2CCC(N(C)CCC(C)C)CC2)c1, the inhibition is reported as 3.3% (inactive).
In the case of COC(=O)C1=C(C)N(Cc2ccc(C(F)(F)F)cc2)C(=NCc2ccc(C(F)(F)F)cc2)NC1c1cccc(Cl)c1 (configuration not stated), the inhibition is reported as 2.08% (inactive).
For Cc1cc(C)c(C#N)c(SCc2[nH]nc3c2C(c2ccccc2)C(C#N)=C(N)O3)n1 (configuration not stated), the inhibition was 38.2% (active).
In the case of COC(=O)[C@]12C[C@H](CC(=O)NCc3ccccc3)C(=O)N(CCC3=CCCCC3)C1=C[C@H](C(C)C)O[C@@H]2C1CC1, the inhibition is reported as 3.49% (inactive).
With Cc1ccc(-c2nnc(SCC(=O)N/N=C/c3cccs3)n2-c2ccc(C)cc2)cc1 the inhibition was 2.97% (inactive).
With Cc1ccc(CSCC(=O)N(C)CC(=O)Nc2cccc(F)c2)cc1 the inhibition was -1.65% (inactive).
For COC(=O)[C@]12C[C@H](CC(=O)NCc3cccs3)C(=O)N(CCc3ccc(OC)c(OC)c3)C1=C[C@H](C(C)C)O[C@@H]2C1CC1, the inhibition was 3.01% (inactive).
For Cc1nc2cc(NC(=O)CSc3nc4c(C)cccc4cc3C#N)ccc2s1, the inhibition was 2.03% (inactive).
With O=S1(=O)c2ccc(Br)cc2OC[C@@H](Cc2ccccc2)N1Cc1cn(Cc2ccco2)nn1 the inhibition was 4.58% (inactive).
In the case of Cc1ccc(OCc2nnc(SC/C=C/c3ccccc3)n2Cc2ccco2)cc1, the inhibition is reported as 5.16% (inactive).
In the case of CCc1nnc(NC(=O)CCN(c2ccc(C)cc2)S(=O)(=O)c2ccccc2)s1, the inhibition is reported as 1.09% (inactive).
With CCOC(=O)[C@]12CCCC=C1N(CCCOC)C(=O)[C@@H]2CC(=O)N1CCOCC1 the inhibition was 0.28% (inactive).
With Cc1ccccc1CSc1nnc(-c2ccccc2)c(=O)[nH]1 the inhibition was 6.58% (inactive).
For CC(=O)Nc1ccc(OC[C@@H](O)CN2CCC(C(O)(c3ccccc3)c3ccccc3)CC2)cc1, the inhibition was -1% (inactive).
With CCOC(=O)C1=C(C)NC(SC)=NC1c1ccccc1 (configuration not stated) the inhibition was 0.67% (inactive).
With COc1cc(C)c(C)cc1S(=O)(=O)N1CCCc2ccccc21 the inhibition was -3.84% (inactive).
In the case of O=C(NCc1ccccc1)[C@@H]1CCCN1C(=O)[C@@H](NS(=O)(=O)c1ccc(F)cc1F)C1CCCCC1, the inhibition is reported as -1.8% (inactive).
With CC(C)(C)c1ccc(S(=O)(=O)NCC2CCN(C(=O)C(=O)c3cc4ccccc4o3)CC2)cc1 the inhibition was 9.84% (inactive).
For CC(Oc1ccc2c(-c3ccccc3)cc(=O)oc2c1)C(=O)NC(Cc1c[nH]c2ccccc12)C(=O)O (configuration not stated), the inhibition was 42.8% (active).
In the case of O=C(C(=O)N1CCC(CNC(=O)c2cccnc2Cl)CC1)c1cccs1, the inhibition is reported as 2.4% (inactive).
With O=C(CCCN1C(=O)c2cccc3cccc(c23)C1=O)N1CCN(Cc2ccc3c(c2)OCO3)CC1 the inhibition was -5.35% (inactive).
For CC(Oc1ccc2ccccc2c1)C(=O)NNC(=S)NC(=O)c1ccco1 (configuration not stated), the inhibition was 48.2% (active).
With C[C@H](CO)N1C[C@H](C)[C@@H](CN(C)C(=O)Nc2ccccc2F)OCc2cn(nn2)CCCC1=O the inhibition was 0.24% (inactive).
In the case of O=C(CCS(=O)(=O)c1ccccc1Cl)Nc1ccc(S(=O)(=O)Nc2ncccn2)cc1, the inhibition is reported as 2.17% (inactive).
For COc1ccc(S(=O)(=O)NCC(c2ccc(C)cc2)N2CCN(C)CC2)cc1OC (configuration not stated), the inhibition was -10.5% (inactive).
With COc1ccc(CCNC(=O)CSc2nc3c([nH]2)c(=O)n(C)c(=O)n3C)cc1 the inhibition was 1.31% (inactive).
In the case of CCOC(=O)[C@]12CCCCC/C=C\1N(Cc1ccc(OC)cc1)C(=O)[C@H]2CC(=O)NCc1ccc(C)o1, the inhibition is reported as 3.94% (inactive).
In the case of COC(=O)CCCC1=CC2=C(c3ccccc3)C(=O)C(C)(OC(=O)C3CCCC3)C(=O)C2=CN1c1ccc(OC)cc1 (configuration not stated), the inhibition is reported as 6.99% (inactive).
In the case of CC(C)CNc1cccc2c1S(=O)(=O)N[C@H](CC(C)C)CO2, the inhibition is reported as -1.29% (inactive).
For Cc1ccc(-n2c(SCC(=O)Nc3cccc4ccccc34)nnc2-c2ccccn2)cc1, the inhibition was 3.79% (inactive).
With Nc1nc(CSc2nnnn2-c2ccccc2)nc(Nc2ccccc2)n1 the inhibition was 7.48% (inactive).
With NC(=O)c1ncn([C@@H]2O[C@H](C(=O)O)[C@@H](O)[C@H]2O)n1 the inhibition was 1.22% (inactive).
With COC(=O)C[C@H]1CC[C@H]2[C@H](COc3ccc(NC(=O)C4CC4)cc3C(=O)N2C)O1 the inhibition was -1.01% (inactive).
For CCCCCCC(=O)Nc1nc(C)c(-c2csc(Nc3cc(Cl)ccc3OC)n2)s1, the inhibition was 41.8% (active).
In the case of CC(=O)Nc1ccc(C(=O)Nc2nc(-c3cc(C)n(Cc4ccccc4)c3C)cs2)cc1, the inhibition is reported as 51.7% (active).
For CCOc1ccc(NC(=O)CSc2nc3ccccc3c(=O)n2Cc2cccs2)cc1, the inhibition was 1.43% (inactive).
With CCOC(=O)CNC(=O)N(C)[C@H]1C[C@H]2c3[nH]c4c(-c5ccc6c(c5)OCO6)cccc4c3CCN2C(=O)[C@H]1[C@H](C)O the inhibition was 9.34% (inactive).
In the case of C=CC1=CCN(S(=O)(=O)C(C)(C)C)[C@@H]1CCO, the inhibition is reported as 8.95% (inactive).
For Cc1cc(C)c2oc(C(=O)Nc3ccc(S(=O)(=O)Nc4nccc(C)n4)cc3)cc(=O)c2c1, the inhibition was 1.83% (inactive).
For CCOC(=O)C(=O)N(Cc1ccccc1)c1ccccc1C(=O)Nc1cc(OC)ccc1OC, the inhibition was -0.13% (inactive).
With N#Cc1c(-c2ccc(Cl)cc2)c2c([nH]c1=S)CCCC2 the inhibition was 17.9% (inactive).
In the case of CC1(C)OC(=O)C2=C(CC(CCc3ccccc3)OC2c2ccc(Cl)cc2)O1 (configuration not stated), the inhibition is reported as 3.44% (inactive).
In the case of COc1ccc(-n2c(SCC(=O)Nc3ccc(C)c(Cl)c3)nc3ccccc3c2=O)cc1, the inhibition is reported as 16.1% (inactive).
With O=C(COC(=O)c1ccc(NS(=O)(=O)c2cccs2)cc1O)Nc1ccc(F)cc1 the inhibition was 43.1% (active).
With CCC(C)[C@@H](C(=O)OC)N(CCc1cn(Cc2ccccc2)nn1)S(=O)(=O)c1ccccc1Br (some centres not stated) the inhibition was 2.88% (inactive).
With COC(=O)C(C)Oc1ccc2c(-c3cccc([N+](=O)[O-])c3)cc(=O)oc2c1 (configuration not stated) the inhibition was 1.44% (inactive).
In the case of CC(=O)Nc1ccc(-c2csc(NC(=O)Nc3ccccc3)n2)cc1, the inhibition is reported as 53.7% (active).
For Cc1ccc(NC(=O)C(c2ccccc2)N2CCN(C(=O)c3ccco3)CC2)cc1 (configuration not stated), the inhibition was 4.43% (inactive).
In the case of O=C(Nc1ccccc1)Nc1nnc(COc2ccccc2F)s1, the inhibition is reported as 56.5% (active).
In the case of O=c1oc(-c2ccccc2NS(=O)(=O)c2ccc(Cl)cc2)nc2ccccc12, the inhibition is reported as 39.1% (active).
With CN(CCO)c1cccc2c1S(=O)(=O)N(Cc1cn(Cc3ccc(C(F)(F)F)cc3)nn1)Cc1ccccc1O2 the inhibition was -1.07% (inactive).
In the case of O=C(CSc1nc2ccccc2n1Cc1ccccc1Cl)N/N=C\c1c[nH]c2ccccc12, the inhibition is reported as 12.2% (inactive).
With NS(=O)(=O)c1ccc(NC(=S)NNC(=O)c2cccs2)cc1 the inhibition was -2.42% (inactive).
In the case of CCOC(=O)C1=CC[C@@H](c2ccccc2)N(S(=O)(=O)c2ccc(C)cc2)[C@H]1c1ccc(CC)cc1, the inhibition is reported as 2.92% (inactive).
With CCCCC(NC(=O)c1cccc(Br)c1)C(=O)O (configuration not stated) the inhibition was 0.46% (inactive).
In the case of CC(=O)N1CCC(C(=O)Nc2nc(-c3ccccc3)ns2)CC1, the inhibition is reported as 6.24% (inactive).
For Brc1ccc2nc(-c3ccccc3)c(Cc3ccccc3)n2c1, the inhibition was 13.1% (inactive).
For O=C(Nc1ccc(S(=O)(=O)Nc2ncccn2)cc1)c1cncc(Br)c1, the inhibition was -0.76% (inactive).
For COc1ccc(Cn2c(O)c(/C=C3/C=CC=N3)c(=O)[nH]c2=O)cc1, the inhibition was 4.64% (inactive).
For Cc1cc(C(=O)N/N=C/c2ccc(O)c([N+](=O)[O-])c2)c(C)n1-c1ccc(F)cc1, the inhibition was 40.9% (active).
With O=C(NC(=S)Nc1ccccc1C(=O)O)c1ccc(-c2ccc(Br)cc2)o1 the inhibition was 69.5% (active).
In the case of O=C(NC(=S)Nc1ccc(S(=O)(=O)Nc2ncccn2)cc1)c1cccc(Br)c1, the inhibition is reported as 5.78% (inactive).
In the case of CCN1C(=O)/C(=C2/Sc3ccccc3N2CCCS(=O)(=O)O)SC1=S, the inhibition is reported as 51.4% (active) and 69.1% (active).
In the case of COC(=O)Cc1csc(/N=C/c2c(O)n(-c3cccc(C(F)(F)F)c3)c(=O)c3ccccc23)n1, the inhibition is reported as -0.9% (inactive).
